# BAZ2B block: qHTS Assay for Inhibitors of BAZ2B | Potency, µM (titrated, usually from 114 µM), for the others: at the highest dose activity change, negative = inhibition, most hits filed as inhibitors | Bromodomain adjacent to zinc finger domain protein 2B (Homo sapiens), Q9UIF8 | AID 504333, 2011 | AlphaScreen BAZ2B-H3K14Ac peptide displacement | hit rate 4.4% among 360,000; further: potency means the concentration at half of the fitted maximal effect; on the % scale 0 is the no-effect control and ±100 the full control effect; nearly all actives have a fitted effect of over 60% in size
#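 AlphaScreen displacement of biotin-H3(5-23)K14Ac peptide (50 nM final) from BAZ2B (50 nM final) in PBS pH 7.4, 0.01% Tween-20; complex preformed 30 min RT, then compounds (top 110 uM) 30 min RT, beads 20 min dark.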
# G9a block: qHTS Assay for Inhibitors of Histone Lysine Methyltransferase G9a; Histone-lysine N-methyltransferase EHMT2 (Homo sapiens), Q96KQ7; G9a H3K9 monomethylation, AlphaScreen, 2 h; Potency, µM (highest dose often 102 µM), without a hit: at the top dose activity, negative = inhibition, most hits filed as inhibitors; hit rate 8.8% among 350,000; further: potency means the concentration at half of the fitted maximal effect; on the % scale 0 is the no-effect control and ±100 the full control effect; nearly all actives have a fitted effect of over 75% in size
# Target sequence (Q96KQ7 913-1193 limits assumed): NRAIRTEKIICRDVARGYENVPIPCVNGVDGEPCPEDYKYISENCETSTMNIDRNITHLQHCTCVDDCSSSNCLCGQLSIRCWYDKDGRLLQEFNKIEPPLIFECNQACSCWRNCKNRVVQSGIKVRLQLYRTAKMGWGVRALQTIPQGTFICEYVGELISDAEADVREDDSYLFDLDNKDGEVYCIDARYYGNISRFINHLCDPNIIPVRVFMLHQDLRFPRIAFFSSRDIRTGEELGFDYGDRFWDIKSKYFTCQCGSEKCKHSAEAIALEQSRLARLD
#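 Quantitative HTS format: methyltransferase activity on a biotin-tagged H3K9 peptide is measured by AlphaScreen, using a rabbit anti-monomethyl-H3K9 antibody with streptavidin donor and anti-IgG acceptor beads. Final levels are 20 nM enzyme, 500 nM peptide, 20 uM SAM; 2 h RT.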
# Six1-Eya2 blk: qHTS Assay for Inhibitors of the Six1/Eya2 Interaction; hit rate 0.56% among 360,000; Homeobox protein SIX1 (Homo sapiens) + Protein phosphatase EYA2 (Homo sapiens), …; AlphaScreen GST-Six1/His-Eya2 binding, biochemical; active compounds read low; activity change, % (concentration not given with the values); in the data active means activity change below about -65%; inconclusive means mostly about -30% to -63%; further: on the % scale 0 is the no-effect control and ±100 the full control effect
#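 AlphaScreen luminescence read after one hour at 37 °C in darkness. Pin-transferred compounds met GST-Six1 and His-Eya2 protein (5X stock 250 nM/500 nM) plus glutathione donor and Ni-chelate acceptor beads (5X, 50 ug/mL).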
# HP1b binding inh: HTS for Inhibitors of HP1-beta Chromodomain Interactions with Methylated Histone Tails; Chromobox protein homolog 1 (Homo sapiens), P83916; AlphaScreen HP1-beta / biotin-H3K9me3 peptide binding; Potency, µM (top dose mostly 114 µM), for inactives: at the top dose activity change, negative = inhibition, actives largely listed as inhibitors; hit rate 0.56% among 390,000; further: potency means the concentration at half of the fitted maximal effect; nearly all actives have a fitted effect of over 70% in size
# Target sequence (P83916 whole entry, looked up): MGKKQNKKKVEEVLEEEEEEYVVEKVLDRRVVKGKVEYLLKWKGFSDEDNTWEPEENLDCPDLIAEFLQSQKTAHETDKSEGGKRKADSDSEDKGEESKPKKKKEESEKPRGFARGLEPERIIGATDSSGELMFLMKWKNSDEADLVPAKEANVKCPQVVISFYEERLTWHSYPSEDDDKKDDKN
#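 Compound inhibition of the preformed complex between 50 nM HP1-beta and 50 nM biotinylated H3K9me3 peptide was read by AlphaScreen. Buffer was PBS pH 7.4 with 0.01% Tween-20. Incubations ran 30 min at room temperature, with 10 ug/mL donor/acceptor beads.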
# CtBP-E1A inh: qHTS Assay for Inhibitors of the CtBP/E1A Interaction. AlphaScreen GST-E1A/His-CtBP binding, 1536-well; active compounds read low. hit rate 0.49% among 340,000. activity change, % (no concentration beside the values). CtBP / adenovirus E1A interaction (AlphaScreen). AID 651724, 2012; in the data active means activity change below about -65%; inconclusive means mostly about -30% to -63%; further: on the % scale 0 is the no-effect control and ±100 the full control effect
#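 Homogeneous bead-based format: GST-tagged E1A captured on glutathione donor beads, His-tagged CtBP on nickel acceptor beads; compounds precede bead addition by 2 h at 37 °C.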
# JMJD2A Tudor: qHTS Assay for Inhibitors of JMJD2A-Tudor Domain; Lysine-specific demethylase 4A (Homo sapiens), O75164; AlphaScreen JMJD2A-Tudor / H3K4me3 peptide binding; Potency, µM (series often up to 114 µM), for the others: at the top dose activity change, negative = inhibition, usual class: inhibitors; hit rate 4.4% among 390,000; further: potency means the concentration at half of the fitted maximal effect; on the % scale 0 is the no-effect control and ±100 the full control effect; nearly all actives have a fitted effect of over 50% in size
# The depositor's hits bear a star; ? = inconclusive; / = no result given; [ ] = remark or other dose. This is a sample that favours compounds with a hit; in the whole collection about 10% have one here. Unless noted, the call rests on the fitted dose curve; in most records, active means well fitted inhibition curve with a large enough effect; inconclusive means small, poorly fitted or top-dose-only effect; inactive means no such curve, though single readings can be large or run the other way.
SMILES,BAZ2B block,G9a block,Six1-Eya2 blk,HP1b binding inh,CtBP-E1A inh,JMJD2A Tudor
CC1(C)NC(=O)N(CCCCOc2cccc(C(F)(F)F)c2)C1=O,4%,-5%[59 µM],4,15%,3,-8%
CCOC(=O)c1[nH]c2ccc(Cl)cc2c1NC(=O)/C=C/c1ccc2c(c1)OCO2,-7%,51%[59 µM],3,35%,19,-9%
Cc1ccc(NNC(=O)c2sccc2Cl)c(C)c1,/,/,/,10%,/,?
Cn1cccc1/C=C1/SC(=S)N(CC(=O)O)C1=O,-33%,50µM*,-18,9%,-9,-24%
CC1C/C(=N\Nc2ccc(S(N)(=O)=O)cc2[N+](=O)[O-])CC(C)(C)C1 (stereo not given),?,14µM*,-28,?,-29,?
O=C(O)CCN1C(=O)C2C3CC(C2C1=O)C1C(c2ccccc2)c2sc(=O)n(-c4ccccc4)c2SC31 (stereo not given),?,45µM*,-2,-11%,-1,-8%
C=CCOc1ccccc1/C=c1\sc2nc(=O)c(C)nn2c1=O,?,?,?,-7%,?,?
Cc1nc(N2CCN(C)CC2)c2cc(-c3ccccc3)sc2n1,16%,50µM*,-1,28%,-2,-11%
N#Cc1c(-c2ccccc2)cc(C2CC2)nc1SCC(=O)c1cccs1,4%,50%,13,44%,3,-1%
O=C(Nc1ccccc1)C1Cc2c(-c3ccc(Cl)cc3)ccnc2O1 (stereo not given),/,/,-5,/,-1,/
Cc1cccc(NC(=O)CNC(=O)CN2C(=O)NC3(CCc4ccccc43)C2=O)c1C (stereo not given),4%,45µM*,5,19%,-1,-6%
CCOc1ccc(-n2c(C)cc(C(=O)CCl)c2C)cc1,-22%,45µM*,-5,?,3,?
CCOc1cc(-c2nnc(SCC(=O)Nc3ccc(F)c(F)c3)nc2-c2ccc(OC)c(OCC)c2)ccc1OC,?,13µM*,/,23%,/,-16%
COc1ccc(C(=O)NCCS(=O)(=O)NCc2ccco2)cc1,-19%,?,-2,28%,5,-19%
Fc1ccc(C2CC(c3ccco3)=NN2c2ccccc2)cc1 (stereo not given),147%,/,153,379%,162,194%
Oc1c(CN2CCCCC2)cc(Br)c2cccnc12,28µM*,?,-91*,26%,-92*,22µM*
CCNC(=O)CC1SC(=Nc2cccc3ccccc23)N(C)C1=O (stereo not given),3%,50µM*,3,16%,10,-14%
O=C(COC(=O)c1ccccc1NCCO)NCCc1ccccc1,1%,10%[0.501 µM],12,14%,10,-3%
O=C(Nc1ccc(C2=NCCN2)cc1)c1ccc(Cl)c(C(=O)Nc2ccc(C3=NCCN3)cc2)c1,-23%,18µM*,/,/,/,/
CCCCCCn1c(=O)n2n(c1=O)C[C@]1(OC(=O)NC3CCCC3)CN(S(=O)(=O)c3ccc(C)cc3)C[C@]1(O)C2,/,/,-4,/,1,/
CCN(CC)C(=O)CSc1ncccc1-c1nc2ccccc2[nH]1,-12%,50µM*,-8,34%,-10,-14%
CCOc1ccc(C2c3c(oc4cc(C)c(C)cc4c3=O)C(=O)N2CCCN(C)C)cc1OC (stereo not given),-5%,50µM*,0,19%,4,-18%
CC(=O)c1cccc(NC(=O)c2cc(S(=O)(=O)N3CCOCC3)cs2)c1,-12%,/,-5,11%,-5,-12%
CCCCOc1ccc(C(=O)N/C(=C/C=C/c2ccccc2)C(=O)NCCO)cc1,?,?,-3,16%,-5,-33%
CC(=O)N1N=C(c2c(-c3ccccc3)c3cc(C)ccc3[nH]c2=O)CC1c1ccco1 (stereo not given),?,?,-11,6%,-14,?
SMILES,BAZ2B block,G9a block,Six1-Eya2 blk,HP1b binding inh,CtBP-E1A inh,JMJD2A Tudor
NC(=S)Nc1cccc(-c2n[nH]c(=S)o2)c1,-21%,40µM*,25,12%,-22,?
CCc1nn(CC(=O)N(C)C2CCCCC2)c(=O)c2cc3cc(C)ccc3n12,-2%,/,0,65%,3,-5%
C=CCNC(=S)NNc1nc2c(c(=O)[nH]1)C1(CCCCC1)Cc1ccccc1-2,?,14µM*,-23,?,-4,?
COc1ccc(S(=O)(=O)C(C#N)c2nc3ccccc3nc2N2CCC(C)CC2)cc1 (stereo not given),45µM*,3.2µM*,/,/,/,/
Cc1ccc(S(=O)(=O)N/N=C/c2cccc3c2OCCO3)cc1,-6%,10µM*,7,13%,-1,-17%
N#CC1=C(NC=NCc2ccccc2)Oc2ccc3ccccc3c2C1c1ccccc1 (stereo not given),/,/,/,/,/,-30%
Cc1cc(/C=C2/NC(=O)NC2=O)c(C)n1-c1sc2c(c1C#N)CCCC2,?,-30%[12.7 µM],-11,-15%,-11,?
COc1ccc(-n2c(=O)c(-c3cc(F)cc(F)c3)nc3cncnc32)cc1,/,2%[0.501 µM],/,/,/,/
Cc1cc(C(=O)O)ccc1NCc1ccncc1,-39%,?,-15,40%,9,-14%
Cc1cc(Oc2ccc(Cl)cc2)nc(-c2ccccn2)n1,-2%,18µM*,4,15%,2,-19%
C(=C\c1ccccc1)/C=N/N1CCN(c2ccccn2)CC1,-12%,?,?,-6%,-20,?
COc1ccc(-n2c(C)cc(C(=O)CSc3nnc(-c4ccoc4C)n3C)c2C)cc1,?,50µM*,-10,?,-15,?
O=C(NC(=S)N1CCCCC1c1cccnc1)c1ccc(F)cc1 (stereo not given),-13%[57.1 µM],32µM*,3,-1%,1,-19%
O=C(CCS(=O)(=O)c1ccc(F)cc1)Nc1nc(-c2ccncc2)cs1,-24%,7.9µM*,1,?,/,-35%
CN=C(Nc1cc(Cl)ccc1Cl)SC1CC(=O)N(c2ccc(C(=O)OC)cc2)C1=O (stereo not given),4%,50µM*,-5,12%,-6,-14%
CCOc1ccccc1-c1noc(CSc2nnc(-c3ccccc3)n2-c2cccc(C)c2)n1,-18%,-12%[59 µM],/,59%,/,-16%
Cc1cccc(-n2c(-c3ccoc3C)n[nH]c2=S)c1,-11%,6.3µM*,-3,-17%,-3,8.9µM*
